Counter-ions that a name gives are not always drawn.

The test relates to Danio rerio larvae (5 dpf). In words: optomotor response to fast red moving lines, difference vs DMSO (percentage points (treated minus DMSO)); higher = more of the behaviour than the DMSO vehicle control. Particulars: 10 µM; exposure time: 3 h pre-incubation + 3 h imaging. The method, then:
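5-dpf wild-type zebrafish larvae were imaged in 96-well plates. They were treated with 190 Tocris FDA-approved drugs at 10 µM (1 µl/ml DMSO) for 3 h before and 3 h during imaging at 28.5 °C, 48 larvae per drug. Automated image analysis gave % time moving and optomotor responses. Values are drug group mean minus DMSO vehicle mean (n=844), in percentage points, for 10 behaviours.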
`C[C@H](Cc1cc2c(c(C(N)=O)c1)N(CCCO)CC2)NCCOc1ccccc1OCC(F)(F)F` [Silodosin]: the optomotor response stood at 11.4. Then `COc1c(C)c2c(c(O)c1C/C=C(\C)CCC(=O)OCCN1CCOCC1)C(=O)OC2` [Mycophenolate mofetil], with 2.27.

`CCOc1nc2cccc(C(=O)O)c2n1Cc1ccc(-c2ccccc2-c2noc(=O)[nH]2)cc1` [Azilsartan]: the optomotor response was -3.36. Then `CCN(Cc1ccncc1)C(=O)C(CO)c1ccccc1` (stereo not given) [Tropicamide], with -0.214; and `OCc1cc(C(O)CNCCCCCCOCCCCc2ccccc2)ccc1O` (stereo not given) [Salmeterol xinafoate], with -5.49. Turning to `Brc1c(NC2=NCCN2)ccc2nccnc12`, the optomotor response worked out at 16.1. With `CCCCCOC(=O)Nc1nc(=O)n([C@@H]2O[C@H](C)[C@@H](O)[C@H]2O)cc1F` [Capecitabine], the optomotor response turned out to be 5.07. With `NS(=O)(=O)c1cc(C(=O)O)c(NCc2ccco2)cc1Cl` [Furosemide], the optomotor response stood at 0.619. For `N[C@@H]1[C@H]2CN(c3nc4c(cc3F)c(=O)c(C(=O)O)cn4-c3ccc(F)cc3F)C[C@@H]12` [Trovafloxacin mesylate] the value was -4.84; for `CC#C[C@]1(O)CC[C@H]2[C@@H]3CCC4=CC(=O)CCC4=C3[C@@H](c3ccc(N(C)C)cc3)C[C@@]21C` [Mifepristone], -1.97; for `CC(=O)Nc1ccc(O)cc1` [Acetaminophen], -11.2. Turning to `COc1ccc(Cl)cc1C(=O)NCCc1ccc(S(=O)(=O)NC(=O)NC2CCCCC2)cc1` [Glibenclamide], the optomotor response is -19.5. Regarding `CN1CCN(CCCN2c3ccccc3Sc3ccc(Cl)cc32)CC1` [Prochlorperazine dimaleate], the optomotor response stood at 2.92. Then `C=C1[C@H](CO)[C@@H](O)C[C@@H]1n1cnc2c(=O)[nH]c(N)nc21` [Entecavir], with -0.927; and `CN(CCOc1ccc(NS(C)(=O)=O)cc1)CCc1ccc(NS(C)(=O)=O)cc1` [Dofetilide], with 2.79. Take `Cc1nnc(C(C)C)n1C1C[C@H]2CC[C@@H](C1)N2CC[C@H](NC(=O)C1CCC(F)(F)CC1)c1ccccc1` (stereo in doubt) [Maraviroc]: the optomotor response stood at 6.43. Then `Nc1nc2[nH]cc(CCc3ccc(C(=O)N[C@@H](CCC(=O)O)C(=O)O)cc3)c2c(=O)[nH]1` [Pemetrexed], with -14.2; and `Cc1ccc(O)c([C@H](CCN(C(C)C)C(C)C)c2ccccc2)c1` [Tolterodine L-tartrate], with 2.15; and `CCOc1ccccc1OCCN[C@H](C)Cc1ccc(OC)c(S(N)(=O)=O)c1` [Tamsulosin hydrochloride], with -10.3. As to `CNC(=O)c1ccccc1Sc1ccc2c(/C=C/c3ccccn3)n[nH]c2c1` [Axitinib], the optomotor response is -2.38. Then `Nc1nc(NC2CC2)c2ncn([C@H]3C=C[C@@H](CO)C3)c2n1` [Abacavir hemisulfate], with -1.18; and `Cn1cnc([N+](=O)[O-])c1Sc1ncnc2[nH]cnc12` [Azathioprine], with 9.79. For `CC(C)c1nc(N(C)S(C)(=O)=O)nc(-c2ccc(F)cc2)c1/C=C/[C@@H](O)C[C@@H](O)CC(=O)O` [Rosuvastatin calcium] the value was 11.1; for `COc1cc2ncnc(Nc3ccc(F)c(Cl)c3)c2cc1OCCCN1CCOCC1` [Iressa], 8.7. Take `OCCOCCN1CCN(C2=Nc3ccccc3Sc3ccccc32)CC1` [Quetiapine hemifumarate]: the optomotor response was -5.91. On to `NS(=O)(=O)c1cc2c(cc1Cl)NC(C1CC3C=CC1C3)NS2(=O)=O` (stereo not given) [Cyclothiazide], for which the optomotor response is -3.47. For `CC(C)OC(=O)C(C)(C)Oc1ccc(C(=O)c2ccc(Cl)cc2)cc1` [Fenofibrate] the value was 19.2; for `CC(CCc1ccc(O)cc1)NCCc1ccc(O)c(O)c1` (stereo not given) [Dobutamine hydrochloride], -7.53; for `O=C(O)CCCc1ccccc1` [Sodium 4-Phenylbutyrate], -11. For `Nc1nc(Cl)nc2c1ncn2[C@@H]1O[C@H](CO)[C@@H](O)[C@@H]1F` [Clofarabine] the value was -10.5; for `CC(C)c1nc(CN(C)C(=O)N[C@H](C(=O)N[C@@H](Cc2ccccc2)C[C@H](O)[C@H](Cc2ccccc2)NC(=O)OCc2cncs2)C(C)C)cs1` [Ritonavir], -9.38. Then `Nc1ccn([C@@H]2O[C@H](CO)[C@@H](O)C2(F)F)c(=O)n1` [Gemcitabine hydrochloride], with 5.64. For the molecule `CCCC1O[C@@H]2C[C@H]3[C@@H]4CCC5=CC(=O)C=C[C@]5(C)[C@H]4[C@@H](O)C[C@]3(C)[C@]2(C(=O)CO)O1` (stereo not given in full) [Budesonide], the optomotor response was 0.572. In the case of `COc1ccc(C[C@@H](C)NC[C@H](O)c2ccc(O)c(NC=O)c2)cc1` [Arformoterol tartrate], the optomotor response is -17.7.

Take `Clc1ccc2nsnc2c1NC1=NCCN1` [Tizanidine hydrochloride]: the optomotor response was 4.15. With `COc1cc2nc(N3CCN(C(=O)C4COc5ccccc5O4)CC3)nc(N)c2cc1OC` (stereo not given) [Doxazosin mesylate], the optomotor response is -4.8.

For `NS(=O)(=O)Cc1noc2ccccc12` [Zonisamide], the optomotor response was -0.856. For `CCC(=O)O[C@]1(C(=O)SCF)[C@H](C)C[C@H]2[C@@H]3C[C@H](F)C4=CC(=O)C=C[C@]4(C)[C@@]3(F)[C@@H](O)C[C@@]21C` [Fluticasone propionate] the value was -7.85; for `CO[C@H]1/C=C/O[C@@]2(C)Oc3c(C)c(O)c4c(O)c(c5c(nc6cc(C)ccn65)c4c3C2=O)NC(=O)/C(C)=C\C=C\[C@H](C)[C@H](O)[C@@H](C)[C@@H](O)[C@@H](C)[C@H](OC(C)=O)[C@@H]1C` [Rifaximin], -3.87; for `CC(=O)NC[C@H]1CN(c2ccc(N3CCOCC3)c(F)c2)C(=O)O1` [Linezolid], 5.73.

These data come from the supplement of paper PMC9023506.
